# Measurements taken from PubChem BioAssay AID588590 (National Center for Advancing Translational Sciences (NCATS), 2011).
# About 4,000 (1%) of roughly 390,000 compounds were called active. A call without a number means that no potency is given here. About 7% were inconclusive and are not listed. The sample holds actives, similar compounds and a random draw of the others, so the mix is not that of the screen. Calls come from the whole dose curve; as a rule, active = well fitted inhibition curve with a large enough effect; inconclusive = small, poorly fitted or top-dose-only effect, or another doubt; inactive = no such curve, though single readings can be large or run the other way.
# Target: DNA polymerase iota (Homo sapiens) (UniProt Q9UNA4)
# Test: qHTS for Inhibitors of Polymerase Iota
# Settings: Pol iota fluorescent replication assay, 10 min; series mostly up to 115 µM
# Method in brief: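 Pol iota at 10 nM preincubated 15 min with compounds at room temperature; reaction started with fluorescent substrate, 50 nM final. Fluorescence read kinetically at 0 and 10 min; buffer-only wells as negative control.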
# Potency is the fitted concentration of half-maximal effect.
# DNA polymerase iota (Homo sapiens), sequence (Q9UNA4 whole entry, looked up): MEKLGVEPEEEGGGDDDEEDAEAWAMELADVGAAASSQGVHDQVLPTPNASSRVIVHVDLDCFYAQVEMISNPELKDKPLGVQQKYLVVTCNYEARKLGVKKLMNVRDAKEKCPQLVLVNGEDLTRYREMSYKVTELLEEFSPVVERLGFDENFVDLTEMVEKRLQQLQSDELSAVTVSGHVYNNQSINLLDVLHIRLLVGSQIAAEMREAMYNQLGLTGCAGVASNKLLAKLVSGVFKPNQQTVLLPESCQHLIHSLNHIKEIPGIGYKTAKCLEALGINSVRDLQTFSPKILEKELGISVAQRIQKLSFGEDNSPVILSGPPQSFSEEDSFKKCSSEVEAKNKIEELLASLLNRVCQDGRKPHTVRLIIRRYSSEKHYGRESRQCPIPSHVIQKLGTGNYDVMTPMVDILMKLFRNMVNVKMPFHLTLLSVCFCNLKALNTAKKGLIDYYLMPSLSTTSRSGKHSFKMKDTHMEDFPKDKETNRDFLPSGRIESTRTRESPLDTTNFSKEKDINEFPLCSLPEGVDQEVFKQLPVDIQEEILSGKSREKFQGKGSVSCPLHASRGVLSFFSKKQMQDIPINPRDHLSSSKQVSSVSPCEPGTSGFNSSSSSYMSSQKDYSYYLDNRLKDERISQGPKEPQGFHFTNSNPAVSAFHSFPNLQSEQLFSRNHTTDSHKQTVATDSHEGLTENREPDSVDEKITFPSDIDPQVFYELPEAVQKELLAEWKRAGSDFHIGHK
row,Structure (SMILES),Potency
1,Cn1cccc1/C=C1\SC(=O)N(CC(=O)Nc2ccc(F)cc2)C1=O,79.4 µM (active)
2,CCc1ccc2ncc3c(-c4ccc(C)cc4)nn(CC(=O)NCc4ccccc4)c3c2c1,inactive
3,Cc1nnc(SCC(=O)Nc2ccc(S(=O)(=O)Nc3ccc(Cl)nn3)cc2)s1,28.2 µM (active)
4,Cc1ccc2nc(COc3cccc(NC(=O)Nc4ccc(C)c(Cl)c4)c3)cc(=O)n2c1,inactive
5,O=C(O)c1ccc(N/N=C/c2ccc3ncccc3c2)cc1,inactive
6,CCOC(=O)N1CCC(N2Cc3cccc(C(=O)Nc4c(C)cccc4CC)c3C2=O)CC1,inactive
7,CC(C)(C)C(=O)OCc1nc(-c2ccc(O)c(O)c2)cs1,31.6 µM (active)
8,O=C(COC(=O)c1cccc(Br)c1)Nc1cccc2c1C(=O)c1ccccc1C2=O,inactive
9,CCCC12CN3CC(C)(CN(C1)C3c1ccccc1Cl)C2=O (stereo not drawn),inactive
10,COc1ccc(N2CCN(C3CC(=O)N(c4ccc5c(c4)OCCO5)C3=O)CC2)cc1 (stereo not drawn),inactive
11,Cc1nnc(SCC2=C(C(=O)O)N3C(=O)C(NC(=O)Cn4nc(C)c(Cl)c4C)C3SC2)s1 (stereo not drawn),inactive
12,O=C(Cn1cc(SCc2ccccc2)c2ccccc21)N1CCCCC1,inactive
13,COc1ccccc1CCNC(=O)c1cccn1-c1nnc(N2CCCCC2)s1,inactive
14,CCNC(=O)Cn1nc(C)n2c(cc3c(OC)cccc32)c1=O,inactive
15,NNc1cccc(C=Cc2ccccc2)cc1=O,25.1 µM (active)
16,N#Cc1ccc[n+](CC(=O)c2ccc(F)cc2)c1,inactive
17,O=C(NCc1ccco1)c1nc2ncccn2n1,inactive
18,CC(=O)Oc1cccc(N2C(=O)CC(Nc3ccc(N4CCOCC4)cc3)C2=O)c1 (stereo not drawn),20 µM (active)
19,O=C(COC(=O)c1cc(=O)[nH]c2ccccc12)Nc1nc(-c2cccc(Br)c2)cs1,inactive
20,COc1cc(C(=O)NCCc2csc3nc(-c4ccccc4C)nn23)cc(OC)c1OC,inactive
21,COc1cccc(N=C2SC(C(=O)Nc3cccc(Cl)c3)CC(=O)N2C)c1 (stereo not drawn),inactive

row,Structure (SMILES),Potency
1,COc1ccc(NC(=O)CSc2nc3ccccc3n2CC(=O)N2CCCCC2C)cc1 (stereo not drawn),inactive
2,CC1=C(C(=O)OCc2ccc(C)cc2)C(c2ccccc2Cl)CC(=O)N1 (stereo not drawn),inactive
3,O=C(Nc1ccc([N+](=O)[O-])cc1)c1cnn2c1NC(=C1CC1)C=C2C(F)F,inactive
4,N#Cc1ccsc1NC(=O)CN1CCN(S(=O)(=O)c2cc(Cl)ccc2Cl)CC1,inactive
5,Cc1nc2ccc(S(=O)(=O)NC(C(=O)NCc3ccccc3Cl)C(C)C)cc2s1 (stereo not drawn),inactive
6,Cc1ccc(OCC(=O)Nc2ccccc2C(=O)NC2CC2)cc1C,inactive
7,COc1ccc(C2CC(O)(c3ccccc3)Oc3cc(C)cc(C)c32)cc1 (stereo not drawn),inactive
8,CCCN1C(=O)C(NS(=O)(=O)c2ccc(N)cc2)(C(F)(F)F)C(C(=O)OC)=C1C (stereo not drawn),inactive
9,CC(=O)c1ccc(S(=O)(=O)N2CCN(C(=O)/C=C/c3ccc4ccccc4n3)CC2)cc1,44.7 µM (active)
10,COc1ccc(-n2nc(C(=O)NCCc3ccc(Cl)cc3)c3c4ccccc4n(C)c3c2=O)cc1Cl,inactive
11,Cc1cc(/C=N/NC(=O)CC2(C)OCCO2)c(C)n1-c1ccc(Cl)c(Cl)c1,inactive
12,CN(C)C(CNC(=O)CCCOc1ccccc1)c1ccco1 (stereo not drawn),inactive
13,CCc1nnc(NC(=O)c2ccc(S(=O)(=O)NC3CCCCC3)cc2)s1,inactive
14,CC1CCCN(C(=O)c2cc(-c3ccco3)nc3ccccc23)C1 (stereo not drawn),28.2 µM (active)
15,Cc1[nH]c2ccccc2c1C(=O)C(=O)N(C)c1ccccc1,inactive
16,CCOc1c(CNCc2ccc(C(=O)O)cc2)cccc1OC,inactive
17,COc1ccccc1CNc1nccn(-c2ccc(F)cc2)c1=O,inactive
18,CC1CCC2(CC1)N=C(c1ccccc1)C(=O)N2CC(=O)Nc1ccc(F)c(Cl)c1 (stereo not drawn),inactive
19,CN(C)C(CNC(=O)c1ccc(OCc2cn3ccccc3n2)cc1)c1ccco1 (stereo not drawn),22.4 µM (active)
20,CCc1cccc(CC)c1NC(=O)Cn1c(=O)c(-c2cc(C)ccc2NC(C)=O)nc2ccccc21,inactive
21,CCOc1ccccc1C(=O)NCc1ccc2c(c1)CCN2C(=O)c1ccc(F)cc1,inactive

row,Structure (SMILES),Potency
1,COc1ccc(/C=C/C(=O)OCC(=O)NC2CCCCCC2)cc1OC,89.1 µM (active)
2,O=C1NN(c2ccccc2)C(=O)/C1=C/c1ccc(-c2cccc(C(=O)O)c2)o1,8.91 µM (active)
3,COc1cc(Nc2nc(-c3ccc(OC)c(OC)c3)nc3ccccc23)cc(OC)c1,inactive
4,Cc1ccc(NC(=O)CSc2nc3c(c(=O)[nH]2)CN(Cc2ccc4c(c2)OCO4)CC3)cc1C,inactive
5,Cc1cc(C(=O)Nc2ccc(C)c(S(=O)(=O)N3CCOCC3)c2)c2ccccc2n1,inactive
6,N#Cc1ccc[n+](CC(=O)c2ccc(O)c(O)c2)c1,0.891 µM (active)
7,Cc1ccc2ncc(C(=O)Nc3ccc(OC(F)(F)F)cc3)c(=O)n2c1,inactive
8,CCc1ccc(Nc2nn3c(=O)c4cc5c(cc4nc3s2)OCO5)cc1,inactive
9,CCOC(=O)N1CCC(N2Cc3cccc(C(=O)Nc4ccc(S(=O)(=O)N(CC)CC)cc4)c3C2=O)CC1,79.4 µM (active)
10,O=C(COc1ccccc1)Nc1ccc(N2CCN(C(=O)c3cccs3)CC2)cc1,inactive
11,COc1cc(NS(=O)(=O)c2ccc3c(c2)OCC(C(=O)N2CCCC2)O3)cc(OC)c1 (stereo not drawn),inactive
12,Cc1c(Cl)cccc1NC(=O)C1CCCN(C(=O)c2cnn(-c3ccccc3)c2-n2cccc2)C1 (stereo not drawn),inactive
13,COc1ccc(CCNC(=O)Cn2c(=O)cc(C(F)(F)F)c3c(C)nn(C)c32)c(OC)c1,inactive
14,COc1cccc(CNC(=O)CN2C(=O)CCc3cc(S(=O)(=O)N4CCOCC4)ccc32)c1,inactive
15,CCc1cccc(NC(=O)CN(C)S(=O)(=O)c2ccc3[nH]c4c(c3c2)CCCC4)c1,inactive
16,CCCS(=O)(=O)C(=C1Nc2ccccc2N1)S(=O)(=O)CCC,inactive
17,Cc1ccc(NC(=O)Cc2ccc(NC(=O)N3CCCCc4ccccc43)cc2)cc1,inactive
18,Cc1cccc(C(C)C)c1NC(=O)C(NS(=O)(=O)c1cccc2nsnc12)c1ccccc1 (stereo not drawn),inactive
19,C/C=C/NNC(=O)Cc1ccc(OC)cc1,inactive
20,O=C1C(Cl)=C(Oc2ccccc2)C(=O)c2ccccc21,1.78 µM (active)
21,Clc1cccc[n+]1CCCC[n+]1ccccc1Cl,inactive
